Measurements taken from PubChem BioAssay AID2314 (National Center for Advancing Translational Sciences (NCATS), 2010).
In all, about 300,000 compounds went through this assay and about 37,000 (12%) were called active. Rule as the data show it: active = max response mostly above about 13% (no sharp cut-off); inactive = mostly below about 14%. What follows is part of a selection rich in actives, with near analogues and random picks from the rest.

test: Cycloheximide Counterscreen for Small Molecule Inhibitors of Shiga Toxin; conditions: cell reporter, cycloheximide protein synthesis inhibition counterscreen; active compounds read high; also: read at 38.3 µM for the half of the compounds with a filed dose; 0% is about no effect

Structure (SMILES)	max response
O=C(NCc1ccco1)c1sc2cccc(F)c2c1Cl	24.8% (active)
CC(=O)c1ccc(NC(=O)c2ccc(-n3cncn3)c([N+](=O)[O-])c2)cc1	5.03% (inactive)
CC(=O)c1ccc(S(=O)(=O)NCc2nnnn2-c2ccccc2)cc1	-4.62% (inactive)
CCOC(=O)c1cc2cc(C)ccc2[nH]1	39.7% (active)
COc1ccc(/C=C2/SC(=O)N(CCCCCC(=O)Nc3ccccc3C(=O)O)C2=S)cc1	-7.35% (inactive)
COc1ccc(-n2nnnc2SCC(=O)Nc2ccccc2)cc1	-4.18% (inactive)
Cc1ccccc1NC(=O)c1cc(S(=O)(=O)Nc2cccc(C(=O)O)c2)ccc1Cl	-4.93% (inactive)
CC(/C=C/c1ccco1)=N/NC(=O)C1COc2ccccc2O1 (stereo not given)	7.66% (inactive)
CC1(C(=O)O)CCC(C(=O)Nc2ccc(Cl)c(Cl)c2)C1(C)C (stereo not given)	-1.72% (inactive)
CCN(/N=C/c1ccc(N(C)C)cc1)c1nc2ccccc2[nH]1	5.84% (inactive)
c1ccc(-c2nccc(-c3ccc(-n4cnc5ccccc54)cc3)n2)nc1	-1.84% (inactive)
Cc1ccc(C)c(-n2c(SCC(=O)O)nc3sc4c(c3c2=O)CCCC4)c1	-4.29% (inactive)
COc1cc(C)c(C(C)C)cc1S(=O)(=O)n1ccnc1	0.42% (inactive)
COC(=O)c1ccc(NC(=O)CSc2nnc(CNc3ccc(OC)cc3)n2C)cc1	15.4% (active)
Cc1ccc(S(=O)(=O)NC(=O)Nc2nc(-c3ccc(F)c(F)c3)cs2)cc1	19.2% (active)
O=C(NCCCn1ccnc1)C(=O)c1cn(CC(=O)N2CCCCCC2)c2ccccc12	10.1% (inactive)
COc1cccc(CCNC(=O)c2cccc(NC(=O)C3=C(C)OCCS3)c2)c1	12% (inactive)
O=C(O)c1ccc(Cn2c(=S)[nH]c3cc(Cl)ccc3c2=O)cc1	-2.92% (inactive)
C=CCN1C(=O)C(O)(CC(=O)c2ccc(Cl)cc2)c2ccccc21 (stereo not given)	-1.68% (inactive)
COc1ccc(NC(=O)Nc2ccc3nsnc3c2)cc1	49.2% (active)
O=C(Nc1cccc(S(=O)(=O)N2CCCCC2)c1)c1ccc2c(c1)OCO2	-2.46% (inactive)
Cc1cc(N2CCCC2)n2nc(C)c(-c3ccccc3)c2n1	6.19% (inactive)
O=C(NCCN1CCN(C(=O)c2cccc([N+](=O)[O-])c2)CC1)C(=O)NCc1ccc(Cl)cc1	1.34% (inactive)
COc1ccc(OC)c(C2C3=C(N=c4s/c(=C\c5cccc(O)c5)c(=O)n42)c2ccccc2CC3)c1 (stereo not given)	-1.53% (inactive)
CCSc1nnc(NC(=O)Cc2ccccc2OC)s1	7.43% (inactive)

Structure (SMILES)	max response
Cc1nc2ccccc2cc1C(=O)N/N=C/c1ccc([N+](=O)[O-])cc1	-1.28% (inactive)
CCCCCC(=O)NC(=S)NNC(=O)c1ccc([N+](=O)[O-])cc1	0.94% (inactive)
Cc1ccc2nc(COc3ccc(N(C)S(=O)(=O)c4ccccc4)cc3)cc(=O)n2c1	-1.15% (inactive)
Cc1ccc(C(=O)OCC(=O)NC(=O)Cc2ccccc2)c(O)c1	4.77% (inactive)
Cc1ccccc1N1CCN(Cc2nc(Cc3ccccc3F)no2)CC1	-1.36% (inactive)
Cc1cccc(C(=O)Nc2ccc3c(c2)C(=O)N(CC(C)C)C3=O)c1	10.4% (inactive)
O=c1c2ccccc2nc(/C=C/c2ccco2)n1-c1ccccc1O	24.2% (active)
CSc1nnc2ccc(-c3ccc(C)cc3)nn12	8.85% (inactive)
Cc1cccc(NC(=O)Cn2c(=O)n(Cc3ccccc3)c(=O)c3c(C)c(C)sc32)c1	-2.17% (inactive)
COc1ccc(-c2c3c(=O)n(C)c(=O)n(C)c3cn2NC(C)=O)cc1	-6.45% (inactive)
O=C(CSc1nnnn1-c1ccc2c(c1)CCC2)Nc1ccc2c(c1)OCCO2	22.4% (active)
N#Cc1ccc(Cn2cc(C(=O)c3ccco3)c3ccccc32)cc1	21.7% (inactive)
CCCCN1Cc2c(nc3cc(-c4ccccc4)[nH]n3c2=O)C1=O	7.79% (inactive)
CN(C)c1ccc(/C=C/C(=O)c2ccc(C(C)(C)C)cc2)cc1[N+](=O)[O-]	9.22% (inactive)
O=C(Nc1ccc2c(c1)OCCO2)c1ccoc1	35.3% (active)
COc1ccc(CNS(=O)(=O)c2cc(-c3cc(C)no3)ccc2C(C)C)cc1	-0.908% (inactive)
COc1ccc(Cl)cc1-n1c(C)cc(C(=O)OCC(=O)N2CC(=O)Nc3ccccc32)c1C	0.969% (inactive)
COc1cc(NC(=O)c2ccccc2)c(OC)cc1NC(=O)Cc1ccccc1	-0.835% (inactive)
CCOC(=O)N1CCC(N2Cc3cccc(C(=O)Nc4ccc(S(=O)(=O)N(CC)CC)cc4)c3C2=O)CC1	-7.45% (inactive)
Cc1ccc2nc(-c3ccc(NC(=O)c4cccnc4)cc3)oc2c1	49.6% (active)
O=C(COC(=O)CCCNC(=O)c1ccc(Cl)cc1)Nc1cc(Cl)ccc1Cl	-0.294% (inactive)
CCO[C@H]1OC(C(=O)Nc2ccccc2)=C[C@@H](C2CC2)[C@@H]1CCCO	-1.4% (inactive)
COC(=O)C1CCN(CC(N)=O)CC1	-5.67% (inactive)
Cn1cc([N+](=O)[O-])c(C(=O)Nc2ccc3c(c2)OCCO3)n1	26.5% (active)
COc1ccc(NC(=O)COC(=O)c2ccc(NS(=O)(=O)/C=C/c3ccccc3)cc2)cc1	0.764% (inactive)

Structure (SMILES)	max response
FC(F)(F)C1CCCN(c2nsc3ccccc23)C1 (stereo not given)	-4.78% (inactive)
C/C=C/C(=O)OCc1csc(CC(=O)Nc2ccccc2C)n1	7.73% (inactive)
CC(C)Oc1ccccc1C(=O)NC(CO)C(=O)O (stereo not given)	5.75% (inactive)
Cc1cc(Cl)ccc1OCCCC(=O)NCc1ccncc1	2.81% (inactive)
CCOC(=O)c1cn[nH]c1NC(=S)Nc1ccccc1	67.1% (active)
CCC(C(=O)Nc1ccc(C(C)C)cc1)c1ccccc1 (stereo not given)	-1.28% (inactive)
COc1ccc(Cn2c(=S)[nH]c3cc(C(=O)N4CCCCC4)ccc3c2=O)cc1	-3.34% (inactive)
CCCCCC(=O)Nc1ccc(-c2cn3cccnc3n2)cc1	25.3% (active)
Cc1ccc(C)c(NC(=O)C(OC(=O)c2ccc(C)s2)c2ccccc2)c1 (stereo not given)	6.66% (inactive)
CN(c1ccc(C(=O)N2CCc3ccccc3C2)cc1)S(C)(=O)=O	18.8% (inactive)
COc1ccc(-c2cc(C(=O)NCCCN3CCOCC3)no2)cc1	2.58% (inactive)
CCOC(OCC)c1ccc(/C=C\c2nccc(N)n2)cc1	38.5% (active)
COCCNC(=S)c1ccc(OC)cc1	5.78% (inactive)
COc1ccccc1N1CCN(C(=O)CCS(=O)(=O)c2ccc3c(c2)NC(=O)C(C)S3)CC1 (stereo not given)	18.6% (inactive)
CC[n+]1cc(C)ccc1/C=C/c1ccc(N(C)C)cc1	12.8% (inactive)
COC(=O)C1=C(C)NC2=C(C(=O)c3ccccc32)C1c1ccc(-c2ccc(C(=O)O)cc2)o1 (stereo not given)	28.7% (active)
NC(=O)c1ccc(NC(=O)COC(=O)c2ccc([N+](=O)[O-])cc2)cc1	0.779% (inactive)
COc1ccc([N+](=O)[O-])cc1NCC(=O)c1ccc(C)cc1	20.4% (inactive)
CCOc1ccc(C(CCc2ccccc2)NC(=O)c2ccc(OC)c(OC)c2)cc1OCC (stereo not given)	7.29% (inactive)
O=C(NCC1CCN(Cc2ccccc2Cl)CC1)Nc1cccc(Cl)c1	9.67% (inactive)
Cc1ccc(Nc2ccc(C(N)=O)cc2[N+](=O)[O-])cc1	14.3% (active)
CCOc1ccc(CNC(=O)C2CCCN(c3nnc(C)c4c(C)n(-c5ccccc5)nc34)C2)cc1 (stereo not given)	-1.93% (inactive)
CN1CCN(c2ccc(S(=O)(=O)N3CCCCC3)cc2NC(=O)Cc2ccccc2F)CC1	0.822% (inactive)
COc1ccc(Nc2nc(NCc3ccco3)nc(N/N=C/c3ccccc3Cl)n2)cc1	16.9% (active)
Cc1ccc(NC(=O)c2ccccn2)cc1S(=O)(=O)N1CCOCC1	2.74% (inactive)

Structure (SMILES)	max response
CCN1CCC2(CC1)N=C(c1ccc(F)cc1)C(=S)N2C(=O)c1ccc(C)cc1	-0.381% (inactive)
Cc1cc(C(=O)N/N=C/c2ccccn2)c2ccccc2n1	-8.99% (inactive)
O=C(COc1ccccc1)Nc1ccc(N2CCN(C(=O)c3cccs3)CC2)cc1	-1.71% (inactive)
CC(Oc1ccc(Cl)cc1Cl)C(=O)/C=C/N(C)C (stereo not given)	2.24% (inactive)
CC(C)Cn1c(N)c(C(=O)COC(=O)CN2C(=O)C3CC=CCC3C2=O)c(=O)n(C)c1=O (stereo not given)	1.25% (inactive)
Cc1ccc(N2CC(C(=O)Nc3ccc(S(=O)(=O)N4CCCC4)cc3)CC2=O)cc1C (stereo not given)	-2.43% (inactive)
Cc1nn(-c2ccccc2)c(Cl)c1/C=C/C(=O)c1ccc(O)cc1	17% (active)
O=C(CNC(=O)c1ccccc1)NCC(=O)OCC(=O)c1ccccc1	-5.87% (inactive)
C=CCN1C2CCCC1CC(NC(=S)Nc1cccc(OC)c1)C2 (stereo not given)	-2.67% (inactive)
COCCCNC(=S)N(CCN(C)C)Cc1cc2cc3c(cc2[nH]c1=O)OCCO3	6.79% (inactive)
CC(C)(C)c1csc(NC2=NS(=O)(=O)c3ccccc32)n1	26.2% (active)
O=C(Cc1c[nH]c2ccccc12)OCCOC(=O)Cc1c[nH]c2ccccc12	-4.53% (inactive)
Cc1ccccc1CC1(CO)CCCN(C(=O)c2cc(-c3ccccc3)no2)C1 (stereo not given)	13.4% (inactive)
COc1ccc(-c2onc3ccc(C(C)=O)cc23)cc1	2.44% (inactive)
COc1ccc(N2CCN(C(C)=C3C(=O)c4ccccc4C3=O)CC2)cc1	40.7% (active)
Fc1ccc(COc2cccc(-c3n[nH]c(=S)o3)c2)cc1	5.34% (inactive)
Cc1c(Cl)cccc1NC(=O)NCc1ccc(C)n1C	-4% (inactive)
CCc1nc(N2CCN(c3nc(C)cc(C)n3)CC2)c2oc3ccccc3c2n1	2.99% (inactive)
CCN(CC)c1ccc(/C=N/NC(=O)CNC(=O)c2cccs2)cc1	19.2% (active)
O=C(c1ccc(Oc2ccc(Cl)cc2)c([N+](=O)[O-])c1)N1CCCC1	-3.06% (inactive)
COc1ccccc1-c1nc(SC)n[nH]1	23.3% (active)
CC1CCCC(NC(=O)CN2CCN(Cc3ccc(Cl)cc3)C2=O)C1C (stereo not given)	-4.51% (inactive)
Cc1cc(NC(=O)CSc2nnnn2-c2ccc(F)cc2)no1	-1.5% (inactive)
Cc1sc(NC(=S)NC(=O)c2cccs2)nc1-c1ccc(CC(C)C)cc1	9.37% (inactive)
Cc1[nH]n(C(N)=S)c(=O)c1N=Nc1ccc(Cl)cc1Cl	12.2% (inactive)
